The source of these data is PubChem BioAssay (NCATS).

Results filed as inconclusive are left out. Activity calls are given as the source filed them. Unless noted, calls come from the whole dose curve; as a rule, active = well fitted curve in the direction sought with a large enough effect; inconclusive = small, poorly fitted or top-dose-only effect, or another doubt; inactive = no such curve, though single readings can be large; an effect the other way counts as inactive or inconclusive.

Experiment [1] in a line: Validation of Assay for Modulators of Lamin A Splicing (AID 1459; active = well fitted curve in the direction sought with a large enough effect in the signal ratio; the % refers to the signal ratio;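 note: cells exposed to compound for two days before reading; ratio rise marks activators and ratio drop marks inhibitors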). The method in brief: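 S3 HeLa cells stably expressing a lamin A-EGFP splicing minigene and DsRed2 were seeded at 600 cells/well in Opti-MEM with 2% FBS, pin-dosed, and incubated 48 hrs at 37 °C, 5% CO2. Laser-scanning cytometry (488 nm) gave GFP/RFP total intensity ratio.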
Experiment [2] addresses DNA repair nuclease/redox regulator APEX1 (Homo sapiens) (UniProt P27695). In words: qHTS Validation Assay for Inhibitors of the Human Apurinic/apyrimidinic Endonuclease 1 (APE1) (AID 1705;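 note: TAMRA fluorescence gain over two minutes as APE1 cuts a quenched THF abasic duplex; series mostly up to about 57 µM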). The method in brief:
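Human APE1 was preincubated with compound for 15 min at room temperature, then 50 nM (final) THF-abasic double-stranded DNA substrate bearing 5'-TAMRA and 3'-BHQ-2 was added. Incision-driven fluorescence rise (ex 525/em 598 nm) was read kinetically.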

Experiment [3] can be described thus: Counterscreen for APE1 Inhibitors: Fluorescent Dye Displacement Validation Assay (AID 1707). The method in brief:
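ThO 250 nM + dsDNA 50 nM (THF abasic site, 5'-TAMRA), Tris-HCl pH7.5/50mM NaCl/2 mM MgCl2/0.01% Tween-20; compounds pin-transferred; ex 480/em 540 nm endpoint. Neutral = no compound; no-DNA ThO wells = negative control.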

Experiment [4] in a line: qHTS for differential inhibitors of proliferation of Plasmodium falciparum line 7G8 (AID 1815).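 Note: parasite growth measured after three days of incubation.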 Note: potency is the fitted concentration of half-maximal effect.
The nature of experiment [5]: qHTS for differential inhibitors of proliferation of Plasmodium falciparum line GB4 (AID 1816).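 Note: parasite growth measured after 72 h incubation.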 Note: potency is the fitted concentration of half-maximal effect. Conditions: Potency: Plasmodium falciparum GB4 proliferation inhibition.
The nature of experiment [6]: qHTS for differential inhibitors of proliferation of Plasmodium falciparum line D10 (AID 1877).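 Note: parasites grown with compound for 72 h before DNA staining.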 Note: potency is the fitted concentration of half-maximal effect.
A short description of experiment [7]: qHTS for differential inhibitors of proliferation of Plasmodium falciparum line W2 (AID 1883).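 Note: potency is the fitted concentration of half-maximal effect; parasites grown with compound for 72 h before lysis and staining.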 To be noted: Potency: Plasmodium falciparum W2 proliferation inhibition.
Experiment [8] is described as follows: qHTS for differential inhibitors of proliferation of Plasmodium falciparum line HB3 (AID 1886).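 Note: potency is the fitted concentration of half-maximal effect; parasites grown with compound for 72 h before SYBR Green readout.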 To be noted: Potency: Plasmodium falciparum HB3 proliferation inhibition.
Experiment [9] is described as follows: qHTS Assay for Modulators of Human Peripheral Myelin Protein 22 (PMP22) Expression/Activity (AID 1967; active = well fitted curve in the direction sought with a large enough effect in the signal ratio; the % refers to the signal ratio). The method in brief:
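MSC80 mouse Schwann cells stably carrying Pmp22 promoter–green click beetle luciferase plus EF-alpha–red luciferase control were dosed for 24h at 37 °C. Dual-colour luminescence was filter-overlap corrected; %Activity came from green/red ratio versus untreated cells.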

Experiment [10] deals with Ferritin light chain (Equus caballus) (UniProt P02791). In words: qHTS Validation Assay for Identification of Novel General Anesthetics (AID 2323). Note: series mostly up to about 77 µM. The method in brief: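 Competitive displacement of profluorescent 1-aminoanthracene (1-AMA, 50% saturated solution in PBS) from 10 uM horse-spleen apoferritin. Compounds incubated 10 min at room temperature; fluorescence read at 380 nm excitation/535 nm emission, normalized to free 1-AMA and complex, fitted with four-parameter Hill equation.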
Ferritin light chain (Equus caballus), sequence (P02791 2-175 limits assumed): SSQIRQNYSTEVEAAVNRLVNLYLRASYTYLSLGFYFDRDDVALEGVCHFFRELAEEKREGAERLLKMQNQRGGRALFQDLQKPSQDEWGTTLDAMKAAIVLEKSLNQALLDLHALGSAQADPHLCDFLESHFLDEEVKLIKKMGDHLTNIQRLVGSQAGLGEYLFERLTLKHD

Experiment [11] concerns the target ATP-dependent DNA helicase Q1 (Homo sapiens) (UniProt P46063). Put plainly: qHTS Validation Assay for Inhibitors of RecQ-Like Dna Helicase 1 (RECQ1) (AID 2353). The method in brief:
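50 nM RECQ1T1 preincubated 15 min with compound in Tris pH 8.0 buffer with MgCl2, DTT, Tween-20 and 2.5 ug/ml poly(dI-dC); started with 200 nM TAMRA/BHQ-2 forked duplex and 2 mM ATP. Unwinding read as fluorescence (525/598 nm), two reads 2 h apart.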

Experiment [12] concerns the target RecQ-like DNA helicase BLM (Homo sapiens) (UniProt P54132). In words: qHTS Validation Assay for Inhibitors of Bloom's syndrome helicase (BLM) (AID 2364). The procedure, abridged:
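BLM 50 nM in 25 mM Tris-HCl pH 8.0, 5 mM NaCl, 2 mM MgCl2, 1 mM DTT, 0.01% Tween-20, 2.5 ug/ml poly(dI-dC); 15 min cpd preinc, RT. Start: 200 nM forked DNA + 2 mM ATP (final). TAMRA read, 2 reads 2 h apart.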

Experiment [13] in a line: High Content Imaging Cell-Based qHTS for Inhibitors of the mTORC1 Signaling Pathway in MEF (Tsc2-/-, p53-/-) Cells (AID 2666).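 Note: percent of cells scored positive for phospho-rpS6 Ser235/236 immunostaining by imaging.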 Note: potency is the fitted concentration of half-maximal effect. The method in brief:
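Read-out: % positive cells per well, with thresholds from highest- and lowest-signal wells, based on phospho-rpS6 (Ser235/236) intensity normalized to Hoechst nuclear stain. Cells: Tsc2-/-, p53-/- MEFs carrying empty vector; compound 24 hrs, 37 degree Celsius.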

Experiment [14] can be described thus: High Content Imaging Cell-Based qHTS for Inhibitors of the mTORC1 Signaling Pathway in MEF Cells (AID 2667). Note: potency is the fitted concentration of half-maximal effect. The method in brief: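 MEF (Tsc2-/-, p53-/-, WT Tsc2 re-expressed); cpd 24 h, 37 °C; PFA fix; Alexa-488 anti-p-rpS6 Ser235/236, PI, Hoechst; IN Cell imaging; Hoechst/Alexa-488 intensity ratio; % active cells, thresholds set from rapamycin and DMSO wells.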

The target of experiment [15] is Endonuclease 4 (Escherichia coli (strain K12)) (UniProt P0A6C1). Put plainly: Counterscreen for APE1 Inhibitors: qHTS Validation Assay for Inhibitors of Endonuclease IV (AID 1708). The procedure, abridged: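 2 nM enzyme was preincubated with compounds for 15 min at room temperature in 50 mM Tris-HCl pH 7.5, 50 mM NaCl, 2 mM MgCl2, 1 mM DTT, 0.01% Tween-20. 50 nM THF-abasic TAMRA/BHQ-2 duplex substrate started the reaction.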

A short description of experiment [16]: qHTS for differential inhibitors of proliferation of Plasmodium falciparum line 3D7 (AID 1876). Note: potency is the fitted concentration of half-maximal effect.
Experiment [17] can be described thus: qHTS for differential inhibitors of proliferation of Plasmodium falciparum line Dd2 (AID 1882). Note: nearly all actives have a fitted effect of over 65% in size. Note: potency is the fitted concentration of half-maximal effect. Conditions: Potency: Plasmodium falciparum Dd2 proliferation inhibition. The method in brief: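 SYBR Green I DNA fluorescence read-out, ex 485/em 535 nm. Signals were normalized to 0.29 uM artemisinin and DMSO wells, then corrected using vehicle-only plates flanking each stack. Parasite growth ran 72 h in erythrocytes before lysis.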

Experiment [18] in a line: qHTS Assay for Identification of Small Molecule Inducers of Hypoxia Response (AID 2120; active = well fitted curve in the direction sought with a large enough effect in the signal ratio, with a control signal flat, not every such curve was filed as active; the % refers to the signal ratio). The method in brief:
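Induction of beta-lactamase reporter activity was measured in CellSensor HRE-bla ME-180 cells after 17 h compound treatment at 37 degrees C, using CCF4 substrate and the 460nm/530nm emission ratio to derive AC50 values.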

A short description of experiment [19]: Cytometric Cell-Based qHTS for Inhibitors of the mTORC1 Signaling Pathway in MEF (Tsc2-/-, p53-/-) Cells (AID 2660).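 Note: percent of cells above a phospho-rpS6 to PI ratio cutoff in each well; series mostly up to about 38 µM.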 The procedure, abridged: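 Percent of cells positive for normalized phospho-S6 staining is reported, with the cutoff set from rapamycin (7.5 nM) versus DMSO wells. Tsc2-/-, p53-/- MEFs received compound for 24 hrs.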

DNA repair nuclease/redox regulator APEX1 (Homo sapiens), sequence (P27695 whole entry, looked up): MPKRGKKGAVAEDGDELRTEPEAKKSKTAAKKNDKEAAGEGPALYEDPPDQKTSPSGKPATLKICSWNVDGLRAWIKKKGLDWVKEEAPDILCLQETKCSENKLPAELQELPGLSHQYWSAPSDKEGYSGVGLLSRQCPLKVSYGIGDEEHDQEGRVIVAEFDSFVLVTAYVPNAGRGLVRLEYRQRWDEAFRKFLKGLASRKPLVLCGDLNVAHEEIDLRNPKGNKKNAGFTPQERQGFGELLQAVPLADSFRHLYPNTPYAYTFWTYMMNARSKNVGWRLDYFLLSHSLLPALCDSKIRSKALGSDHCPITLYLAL
ATP-dependent DNA helicase Q1 (Homo sapiens), sequence (P46063 whole entry, looked up): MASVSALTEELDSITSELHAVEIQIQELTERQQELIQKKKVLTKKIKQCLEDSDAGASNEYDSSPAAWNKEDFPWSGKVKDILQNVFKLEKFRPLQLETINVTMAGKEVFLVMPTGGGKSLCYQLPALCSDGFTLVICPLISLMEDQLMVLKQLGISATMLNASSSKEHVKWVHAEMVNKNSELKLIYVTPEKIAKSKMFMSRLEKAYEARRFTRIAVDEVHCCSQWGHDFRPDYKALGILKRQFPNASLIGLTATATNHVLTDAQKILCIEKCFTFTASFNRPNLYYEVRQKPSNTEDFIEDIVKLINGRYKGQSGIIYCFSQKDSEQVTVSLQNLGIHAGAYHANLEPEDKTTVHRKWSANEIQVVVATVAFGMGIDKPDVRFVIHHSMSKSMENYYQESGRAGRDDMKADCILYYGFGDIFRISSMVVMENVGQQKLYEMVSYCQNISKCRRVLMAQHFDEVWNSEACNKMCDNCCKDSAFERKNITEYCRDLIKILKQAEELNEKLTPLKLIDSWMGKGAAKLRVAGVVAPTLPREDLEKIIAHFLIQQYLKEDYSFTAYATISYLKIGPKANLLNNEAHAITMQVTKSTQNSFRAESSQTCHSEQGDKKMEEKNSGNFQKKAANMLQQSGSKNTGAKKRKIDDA
RecQ-like DNA helicase BLM (Homo sapiens), sequence (P54132 whole entry, looked up): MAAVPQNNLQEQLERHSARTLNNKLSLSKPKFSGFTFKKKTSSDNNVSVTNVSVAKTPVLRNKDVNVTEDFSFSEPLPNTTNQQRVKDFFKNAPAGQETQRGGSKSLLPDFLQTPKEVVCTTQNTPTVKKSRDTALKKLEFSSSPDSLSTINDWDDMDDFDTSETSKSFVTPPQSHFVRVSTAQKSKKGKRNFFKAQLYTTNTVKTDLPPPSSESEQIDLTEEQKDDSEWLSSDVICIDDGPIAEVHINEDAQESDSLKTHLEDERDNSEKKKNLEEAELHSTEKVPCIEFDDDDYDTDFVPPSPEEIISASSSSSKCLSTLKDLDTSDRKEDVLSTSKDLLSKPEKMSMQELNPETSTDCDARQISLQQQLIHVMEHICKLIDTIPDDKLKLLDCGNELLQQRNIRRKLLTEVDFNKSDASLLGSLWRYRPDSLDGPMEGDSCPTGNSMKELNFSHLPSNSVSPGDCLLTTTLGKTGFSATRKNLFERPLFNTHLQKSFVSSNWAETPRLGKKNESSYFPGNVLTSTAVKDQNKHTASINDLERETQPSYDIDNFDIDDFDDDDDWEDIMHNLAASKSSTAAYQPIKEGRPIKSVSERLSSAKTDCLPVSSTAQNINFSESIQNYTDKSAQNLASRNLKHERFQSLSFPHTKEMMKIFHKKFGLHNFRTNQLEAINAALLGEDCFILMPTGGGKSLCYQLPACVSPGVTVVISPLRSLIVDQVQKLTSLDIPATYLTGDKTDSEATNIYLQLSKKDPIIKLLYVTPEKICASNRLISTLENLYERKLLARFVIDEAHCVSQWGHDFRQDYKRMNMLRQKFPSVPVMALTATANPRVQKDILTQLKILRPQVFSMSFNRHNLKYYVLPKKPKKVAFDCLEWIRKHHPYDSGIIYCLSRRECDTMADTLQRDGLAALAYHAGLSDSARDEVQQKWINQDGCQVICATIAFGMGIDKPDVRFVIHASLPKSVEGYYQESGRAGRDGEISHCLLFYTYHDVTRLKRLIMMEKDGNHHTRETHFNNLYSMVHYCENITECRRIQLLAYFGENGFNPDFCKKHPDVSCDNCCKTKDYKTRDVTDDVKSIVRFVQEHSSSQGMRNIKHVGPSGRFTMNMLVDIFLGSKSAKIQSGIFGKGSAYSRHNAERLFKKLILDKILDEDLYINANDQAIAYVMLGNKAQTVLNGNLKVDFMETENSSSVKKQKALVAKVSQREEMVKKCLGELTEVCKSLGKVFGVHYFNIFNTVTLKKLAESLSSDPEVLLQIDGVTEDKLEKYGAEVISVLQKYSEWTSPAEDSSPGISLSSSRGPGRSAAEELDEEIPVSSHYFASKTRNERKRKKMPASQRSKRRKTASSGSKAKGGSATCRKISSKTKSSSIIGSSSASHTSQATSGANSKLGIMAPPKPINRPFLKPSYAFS

Regarding `CCCN(CCC)C1CCc2ccc(O)cc2C1` (stereo not given), the outcome in experiment [1], in experiment [9], in experiment [10] and in experiment [11] was inactive. The Potency result in experiment [2], in experiment [3], in experiment [12], in [13] and in experiment [14] was “inactive” in each case. Moreover, the Potency is 8.91 µM (active) in [4]; 11.2 µM (active) in experiment [5]; 10 µM (active) in experiment [6]; 7.94 µM (active) in experiment [7]; 11.2 µM (active) in [8].

As to `c1ccc(CCCN2CCN(CCOC(c3ccccc3)c3ccccc3)CC2)cc1`, the Potency result in experiment [2], in experiment [3], in experiment [15] and in experiment [13] was “inactive” throughout. Besides, the Potency in experiment [4] was 4.47 µM (active); in [5] it was 7.08 µM (active); in experiment [16], 11.2 µM (active); in [6] it was 10 µM (active); in experiment [17], 8.91 µM (active); in experiment [7], 3.16 µM (active). In experiment [8], the Potency is 7.94 µM (active). Also, in experiment [11], the result was inactive.

On to `NC1CC1c1ccccc1` (stereo not given), for which the Potency result in [2], in experiment [3], in experiment [15], in experiment [17], in experiment [13] and in experiment [14] was “inactive” each time. Also, the Potency in experiment [4], in [5], in experiment [7] and in experiment [8] was 10 µM (active) each time. Further, the compound was classed as inactive in experiment [11].

On to `CCCCc1ccc(C(=O)O)nc1`, for which the compound was called inactive in experiment [1], in [10] and in experiment [11]. For the same compound, the Potency entry in experiment [2], in [3], in [4], in [5], in [6] and in experiment [17] was “inactive” each time. The Potency result in experiment [13] and in experiment [14] was “inactive” each time.

In the case of `CC1=NN=C(c2ccc(N)cc2)c2cc3c(cc2C1)OCO3`, the result in experiment [1], in experiment [10] and in experiment [11] was inactive. For the same compound, the Potency entry in experiment [2], in [3], in experiment [15], in [17], in experiment [12] and in [13] was “inactive” in each case. The Potency result in experiment [14] is “inactive”. Besides, the Potency in [4] was 10 µM (active); in experiment [7], 8.91 µM (active).

For `CC(=O)[C@H]1CCC2C3CC[C@H]4C[C@H](O)CC[C@]4(C)C3CC[C@@]21C` (stereo not given in full), the Potency result in experiment [2], in experiment [3], in experiment [15], in experiment [17], in [13] and in experiment [14] was “inactive” in each case. For the same compound, the Potency in experiment [4] was 14.1 µM (active); in experiment [7], 10 µM (active). Further, the compound was classed as inactive in experiment [10] and in experiment [11].

As to `CCOP(=O)(NC(C)C)Oc1ccc(SC)c(C)c1` (stereo not given), the call in experiment [18] was inactive.

For `c1ccc(C2(c3ccccc3)CC2C2=NCCN2)cc1` (stereo not given), the Potency entry in [19], in [13] and in experiment [14] was “inactive” in each case.

`O=C(N[C@H]1CN2CCC1CC2)c1ccc(Cl)cc1`: the Potency entry in experiment [13] and in experiment [14] was “inactive” each time.

`Cc1cc(O)ccc1Cl`: in experiment [18], the result was inactive.

On to `C/C=C(/C)C(=O)O[C@H]1C(C)=C2[C@H]([C@@H]1OC(=O)CCCCCCC)[C@@](C)(OC(C)=O)C[C@H](OC(=O)CCC)[C@@]1(O)[C@H]2OC(=O)[C@@]1(C)O`, for which the Potency in [13] was 0.0261 µM (active); in [14], 0.0037 µM (active).

As to `C=CC(=O)NCNC(=O)C=C`, in experiment [18], the compound was called inactive.

Turning to `OCCCBr`, in experiment [18], the compound was called inactive.

On to `CCCCCCCCc1ccc(O)cc1`, for which the call in experiment [18] was inactive.

As for `c1cc2ccc3cccc4ccc(c1)c2c34`, the result in [18] was inactive.

As for `CCn1cc(C(=O)O)c(=O)c2cc3c(cc21)OCO3`, the result in experiment [10] was inactive.

As to `CCOCCOC(C)=O`, in [18], the call was inactive.

Regarding `Nc1ccc(Cl)cc1N`, the compound was called inactive in experiment [18].

Regarding `O=[N+]([O-])c1cc([N+](=O)[O-])c2ccccc2c1`, in experiment [18], the compound was classed as inactive.

Consider `CC[C@@H](C(N)=O)N1CCCC1=O`, for which the Potency entry in [13] and in [14] was “inactive” each time.

In the case of `COc1ccc(C(c2ccc(OC)cc2)C(Cl)(Cl)Cl)cc1`, the result in experiment [18] was inactive.

For the compound `COC(C)(C)CCCC(C)C/C=C/C(C)=C/C(=O)OC(C)C` (stereo not given), in experiment [18], the compound was called inactive.

In the case of `O=[N+]([O-])c1c(Cl)c(Cl)cc(Cl)c1Cl`, in experiment [18], the compound was called inactive.

With `CC[C@H](CO)Nc1nc(NCc2ccccc2)c2ncn(C(C)C)c2n1`, the Potency in [4] was 5.01 µM (active); in experiment [5], 6.31 µM (active); in experiment [16] it was 3.16 µM (active); in [6], 10 µM (active); in experiment [7], 5.62 µM (active); in [8], 5.62 µM (active).

Regarding `O=C(O)COc1ccccc1`, the result in [18] was inactive.

As to `CC(C)(O)C(=O)Nc1ccc([N+](=O)[O-])c(C(F)(F)F)c1`, the call in experiment [18] was inactive.

Consider `Nc1ccc(Sc2ccc(N)cc2)cc1`, for which the result in [18] was inactive.

Turning to `O=S(=O)(c1ccc(Cl)cc1)c1ccc(Cl)cc1`, the outcome in experiment [18] was inactive.

Regarding `O=C(O)C(Cl)Cl`, the outcome in [18] was inactive.

For `C1CCC(NC2CCCCC2)CC1`, the compound was called inactive in [18].

As for `CCCCC(CC)COC(=O)c1ccccc1C(=O)OCC(CC)CCCC` (stereo not given), in [18], the result was inactive.

For the compound `Nc1ccc([N+](=O)[O-])cc1`, the compound was called inactive in experiment [18].

As to `Nc1ccc(Cl)cc1`, in [18], the compound was called inactive.

Consider `CN(C)NC(=O)CCC(=O)O`, for which the compound was classed as inactive in experiment [18].

On to `O=[N+]([O-])c1c2ccccc2cc2ccccc12`, for which the call in [18] was inactive.

For the compound `CCCCOC(=O)c1ccccc1C(=O)OCc1ccccc1`, in experiment [18], the compound was called inactive.
